Data on 38 molecules can be found in PubChem BioAssay (NCATS).

Several values for one entry are separate records, joined by “and”; a condition that tells them apart may be missing. Equal values may be shown once. Records with an inconclusive call do not appear. Unmarked numbers belong to inactive results. Activity calls are given as the source filed them. Calls follow the shape of the dose curve; as a rule, active = well fitted inhibition curve with a large enough effect; inconclusive = small, poorly fitted or top-dose-only effect; inactive = flat fitted curve, though single readings scatter.
% is scaled to controls: 0 for no effect and ±100 for the full control effect; potency is read from the fitted curve at half-maximal effect.

This experiment deals with HEK293. Put plainly: Cytotoxic Profiling of Annotated Libraries Using Quantitative High-Throughput Screening (AID 1296008). Also: nearly all actives have a fitted effect of over 60% in size. The following applies: Five cell lines viability, CellTiter-Glo ATP luminescence, 48-72 h; max response: hits give low values. An excerpt:
Cell-based phenotypic screening is a commonly used approach to discover biological pathways, novel drug targets, chemical probes and high-quality hit-to-lead molecules. Many hits identified from high-throughput screening campaign are ruled out through a series of follow-up potency, selectivity/specificity, and cytotoxicity assays. Prioritization of molecules with little or no cytotoxicity for a more in-depth downstream evaluation influence the future direction of projects, so cytotoxicity profiling of the screening libraries at early stage is essential for increasing the likelihood of candidate success. […] For the annotated library, we also examined the primary targets and mechanistic pathways regularly associated with cell death. To our knowledge, this is the first study to use high-throughput screening to profile large libraries for cytotoxicity assessment in both normal and cancer cell lines. In summary, the results generated here constitutes a valuable resource for the scientific community and provides insight on identifying cytotoxic compounds with particular mechanisms of action, and prioritizing compounds with suitable cytotoxicity profile for further evaluation.
A pintool (Kalypsys) was used to transfer 23 nL of compound solution to the 1536-well assay plates. After 48 or 72 hr incubation at 37 degree Celsius, 5% CO2 and 95% humidity, 2.5 uL of CellTiter-Glo (Promega) was dispensed into each well using a dispenser (Aspect Automation, St. Paul, MN) with solenoid valves (Lee Valves, Westbrook CT). Plates were left at room temperature for 10 min before imaging the ATP-coupled luminescence using a ViewLux microplate imager (PerkinElmer, Waltham, MA).
In general terms: In ATP-based viability assays light output follows the ATP content of the culture.
`CC1N=C(N)OC1c1ccccc1` (stereo not given): the max response was -15.4%.
Consider `COP(=O)(OC)OC=C(Cl)Cl`, for which the max response is -1.59%.
Consider `CC(C)[N+](C)(CCC(C(N)=O)(c1ccccc1)c1ccccc1)C(C)C`, for which the max response is -1%.
The same measure, in the same setting: under `O=c1n(Cl)c(=O)n(Cl)c(=O)n1Cl` stands -82.7%; under `CC[C@]1(O)CC[C@H]2[C@@H]3CCC4=CCCC[C@@H]4[C@H]3CC[C@@]21C`, -119%.
Regarding `ClC1=C(Cl)C2(Cl)C(CBr)CC1(Cl)C2(Cl)Cl` (stereo not given), the call was inactive.
As for `CCC(=O)C(CCN(C)C)(c1ccccc1)c1ccccc1`, the max response is -18.5%.
Still for that read-out and setting: the result for `COc1ccc(OC)c(CC(C)N)c1` (stereo not given) reads -0.178%.
Regarding `CCN1CCCC1CNC(=O)C(O)(c1ccccc1)c1ccccc1` (stereo not given), the call was inactive.
On to `CN1C[C@@H](NS(=O)(=O)N(C)C)C[C@@H]2c3cccc4c3c(cn4C)C[C@H]21`, for which the max response was -5.36%.
On the same count and under the same terms, under `CCCCCCCCC(=O)NCc1ccc(O)c(OC)c1` stands -94.9%; under `ClCc1cccc(Cl)c1`, -1.26%; under `NC(=O)OCCCc1ccccc1`, 3.07%.
For the molecule `COc1cc(C[C@@H](C)N)c(OC)cc1C`, the max response was -43.2%.
As to `CC(Cc1ccccc1)NCCCCl` (stereo not given), the max response is 0.613%.
For the molecule `C[C@@H]1CC[C@H]2[C@@H](C)C(=O)O[C@@H]3O[C@@]4(C)CC[C@@H]1[C@]32OO4`, the Potency was 2.37 µM (active).
As to `CCCC(C)C1(CC)C(=O)N=C(S)NC1=O` (stereo not given), the outcome was inactive.
For `O=C(O)c1nn(Cc2ccc(Cl)cc2Cl)c2ccccc12`, the result was inactive and the max response is -10.4%.
`O=C(CCCCl)c1ccc(F)cc1`: the molecule was called inactive.
For the molecule `CCS(=O)(=O)C(C)(C)S(=O)(=O)CC`, the max response is 1.49%.
The same measure, in the same setting: the result for `COP(=S)(OC)Oc1ccc(Sc2ccc(OP(=S)(OC)OC)cc2)cc1` reads 3.86%.
As to `CCOC(=O)c1cncn1C(C)c1ccccc1` (stereo not given), the max response is -6.12% and the call was inactive.
For `C[C@]12CC[C@H]3[C@@H](CCC4=CC(=O)CC[C@@H]43)[C@@H]1CC[C@@H]2O`, the max response is 0.616%.
For `CCNc1nc(Cl)nc(NCC)n1`, the max response was 1.01%.
Still for that read-out and setting: the result for `COP(=S)(OC)Oc1ccc(S(N)(=O)=O)cc1` reads -8.17%.
Take `CC(CC(C#N)(c1ccccc1)c1ccccc1)N(C)C` (stereo not given): the Potency was 24.3 µM (active).
Turning to `COCC(=O)N(c1c(C)cccc1C)C(C)C(=O)OC` (stereo not given), the max response is -19.3%.
In the case of `NC(=O)CN1CCCC1=O`, the molecule was classed as inactive.
On the same count and under the same terms, under `Nc1ccccc1C(=O)OCC(O)CO` (stereo not given) stands “inactive”.
On to `CN1C2CCC(C)(C)C1CC(OC(=O)C(O)(c1cccs1)c1cccs1)C2` (stereo not given), for which the max response is -10.3%.
In the case of `C[N+]1(C)[C@@H]2CC[C@H]1CC(OC(=O)C(CO)c1ccccc1)C2` (stereo not given in full), the outcome was inactive.
Consider `COc1ccc2c3c1O[C@H]1[C@@H](O)C=C[C@H]4[C@@H](C2)N(C)CC[C@@]341`, for which the Potency is 33.7 µM (active).
For `CC(C)NCC(O)c1ccc(N)c(C#N)c1` (stereo not given), the molecule was called inactive.
Turning to `COC(=O)C1=CCCN(C)C1`, the max response is 2.76% and 4.85%.
Still for that read-out and setting: under `C[C@]12CC[C@H]3[C@@H](CCC4=CC(=O)CC[C@@]43C)[C@@H]1CC[C@@H]2C(=O)O` stands -4.71%.
Still for that read-out and setting: the result for `O=C1CN2CCOC2(c2ccccc2Cl)c2cc(Cl)ccc2N1` (stereo not given) reads -3.36%.
Take `CCC(OC(C)=O)C(CC(C)NC)(c1ccccc1)c1ccccc1` (stereo not given): the Potency is 31 µM (active).
Regarding `NCc1cccnc1`, the max response is -4.51%.
